Experiment [1] can be described thus: anti-His antibody binders, primary screen, artefact control for SMM control protein annotation, biochemical, small-molecule microarray, 635 nm fluorescence (AID 1128).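 Note: score merges feature fluorescence with signal-to-noise for each printed compound spot.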 The following applies: anti-His Alexa647 antibody binding, higher = more signal.
The test system of experiment [2] is Human papillomavirus type 1a E7 protein (residues 1-88). The experiment in a line: HPV1a E7 small-molecule binders, primary screen, biochemical, small-molecule microarray, residues 1-88, 635 nm (AID 1129). The following applies: small-molecule microarray binding, fluorescence 635 nm; higher = more signal.
The target of experiment [3] is Focal adhesion kinase 1 (Homo sapiens) (UniProt Q05397). The experiment in a line: small-molecule microarray binders of FAK, primary screen, biochemical, 635/667 nm fluorescence, BSA, DTT (AID 1130).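 Note: composite of spot emission at 667 nm and signal to noise over triplicate slides.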 The following applies: PTK2 binding, 635 nm fluorescence, higher = more signal.
In experiment [4] the test system is Fibrinogen (Alexa647-labelled). Put plainly: fibrinogen binders on compound microarrays, profiling panel, artefact control for SMM control-protein annotation, biochemical, small-molecule microarray, 635/667 nm fluorescence (AID 1131).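 Note: z-score merges 667 nm fluorescence with per-spot signal-to-noise over triplicate slides.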 Particulars: fibrinogen-A647 binding fluorescence, higher = more signal.
For experiment [5], the target named is Follistatin (Homo sapiens) (UniProt P19883). The experiment in a line: follistatin binders on small-molecule microarrays, primary screen, biochemical, small-molecule microarray, 635/667 nm fluorescence (AID 1132). The following applies: FST binding, 635 nm fluorescence, higher = more signal.
Experiment [6] deals with Fibroblast growth factor 2 (Homo sapiens) (UniProt P09038). The experiment in a line: FGF2 binders on small-molecule microarrays, primary screen, biochemical, small-molecule microarray, 635/667 nm fluorescence (AID 1133). The following applies: small-molecule microarray binding, FGF2, fluorescence 635/667; higher = more signal.
Experiment [7] is described as follows: mitochondrial membrane potential change in A549 cells, profiling panel, cell-based, JC-1 fluorescence, basal, 24 h, 100 nL (AID 1138).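 Note: A549 lung adenocarcinoma cells under basal conditions with no added stimulus; test concentration not given here.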 The following applies: higher = more signal.
Experiment [8] has as its system Lefty1. The experiment in a line: Lefty1 binders on small-molecule microarrays, primary screen, biochemical, small-molecule microarray, 635/667 nm fluorescence (AID 1139). The following applies: small-molecule microarray binding, fluorescence 635/667; higher = more signal.
Experiment [9] has as its system wheat germ agglutinin (Triticum aestivum), Alexa647-labelled. Put plainly: wheat germ agglutinin binders on compound microarrays, profiling panel, artefact control for SMM control-protein annotation, biochemical, small-molecule microarray, 635/667 nm fluorescence (AID 1140).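 Note: score merges 667 nm feature emission with signal to noise over triplicate slides.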 The following applies: WGA-A647 binding, 635 nm fluorescence, higher = more signal.
For experiment [10], the target named is Luciferin 4-monooxygenase (Photinus pyralis) (UniProt P08659). The experiment in a line: firefly luciferase enzyme inhibitors, primary screen, biochemical, luminescence, purified enzyme, 2006 set (AID 1141).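 Note: cell-free assay with purified firefly luciferase at 100 ng per well in PBS; test concentration not given here.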 Particulars: SteadyGlo luminescence, 30 min, higher = more signal, called active from +8 up or from −8 down.
In experiment [11] the test system is Wnt5a (protein binding on small-molecule microarray). The experiment in a line: Wnt5a binders on small-molecule microarray, primary screen, biophysical, 635/667 nm fluorescence (AID 1142).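 Note: fluorescence read at 667 nm with signal to noise per printed feature.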 Particulars: 635 nm fluorescence, higher = more signal.
Experiment [12] can be described thus: cell viability in Huh7 cells, primary screen, cytotoxicity control for HCV replication inhibitor project, CellTiter-Glo luminescence, basal, 48 h (AID 1143).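 Note: Huh7 hepatoma cells carrying a hepatitis C replication reporter with no stimulus; test concentration not given here.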 The following applies: Huh7 HCV replicon, higher = more signal, called active from +8 up or from −8 down. On the technique in general: In ATP-based viability assays light output follows the ATP content of the culture.

Experiment [13] is described as follows: P. aeruginosa biofilm formation inhibitors, primary screen, PAO1 strain, BacTiter-Glo luminescence, LB-PBS (AID 1144). The following applies: 12 h, higher = more signal.
Experiment [14] in a line: CREB reporter modulators without forskolin, primary screen, cell-based, PC12, CRE-LacZ reporter, unstimulated (AID 1145). The following applies: no forskolin, luminescence, 4.5 h, higher = more signal, called active from +8 up or from −8 down.
A short description of experiment [15]: CREB reporter modulators under forskolin, primary screen, cell-based, PC12, CRE-LacZ reporter, forskolin-stimulated (AID 1146).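 Note: PC12 cells with 6xCRE LacZ reporter stimulated by forskolin 10 µM; beta-galactosidase reporter signal reflecting CREB driven transcription.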 The following applies: luminescence, 4.5 h, higher = more signal, called active from +8 up or from −8 down.
Experiment [16] deals with Streptavidin (Streptomyces avidinii) (UniProt P22629). The experiment in a line: streptavidin binders on small-molecule microarray, primary screen, artefact control for SMM compound annotation, biophysical, 635/667 nm fluorescence (AID 1147).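 Note: signal reflects streptavidin binding to arrayed compounds as a control protein.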 Particulars: streptavidin binding, higher = more signal.
Experiment [17] is described as follows: small-molecule binders of probe aInhba, primary screen, biochemical, small-molecule microarray, 635/667 nm fluorescence (AID 1148).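 Note: score merges 667nm spot fluorescence with signal-to-noise for antibody binding to printed compounds.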 The following applies: higher = more signal.
The target in experiment [18] is Torsin-1A (Homo sapiens) (UniProt O14656). The experiment in a line: torsin A binders from cell lysate, primary screen, small-molecule microarray, wild-type, 635/667 nm (AID 1149). The following applies: COS7 hTOR1A-WT lysate, 635 nm fluorescence, higher = more signal.
Experiment [19] has the same target. Put plainly: small-molecule binders of mutant TOR1A in lysate, primary screen, cell lysate, small-molecule microarray, COS7 lysate, 635/667 nm fluorescence (AID 1150).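 Note: score pools 667 nm emission and signal to noise measuring lysate protein binding.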 Particulars: COS7 hTOR1A mutant lysate, 635 nm fluorescence, higher = more signal.
The test system of experiment [20] is Sonic hedgehog protein (Shh). Put plainly: small-molecule binders of Shh protein, primary screen, biochemical, small-molecule microarray, 635/667 nm fluorescence (AID 1151).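 Note: Shh protein binding to compounds spotted on small-molecule microarray slides; score combines spot fluorescence intensity with signal-to-noise across triplicate slides.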 The following applies: small-molecule microarray binding, 635 nm fluorescence; higher = more signal.

The source made the active and inactive calls. Unless noted, the rule behind the calls is not given here.

Consider 5 compounds from PubChem BioAssay.

Chain of Torsin-1A (Homo sapiens) (O14656 whole entry, looked up): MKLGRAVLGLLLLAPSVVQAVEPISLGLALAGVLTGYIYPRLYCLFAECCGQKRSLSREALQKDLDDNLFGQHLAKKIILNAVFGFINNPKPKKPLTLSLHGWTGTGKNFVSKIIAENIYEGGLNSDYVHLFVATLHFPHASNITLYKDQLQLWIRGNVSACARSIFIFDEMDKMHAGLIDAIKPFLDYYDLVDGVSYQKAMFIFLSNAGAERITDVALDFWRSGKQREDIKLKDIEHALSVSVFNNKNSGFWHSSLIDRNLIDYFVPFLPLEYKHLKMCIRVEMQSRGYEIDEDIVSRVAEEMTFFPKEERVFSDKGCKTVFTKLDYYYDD
Chain of Fibroblast growth factor 2 (Homo sapiens) (P09038 whole entry, looked up): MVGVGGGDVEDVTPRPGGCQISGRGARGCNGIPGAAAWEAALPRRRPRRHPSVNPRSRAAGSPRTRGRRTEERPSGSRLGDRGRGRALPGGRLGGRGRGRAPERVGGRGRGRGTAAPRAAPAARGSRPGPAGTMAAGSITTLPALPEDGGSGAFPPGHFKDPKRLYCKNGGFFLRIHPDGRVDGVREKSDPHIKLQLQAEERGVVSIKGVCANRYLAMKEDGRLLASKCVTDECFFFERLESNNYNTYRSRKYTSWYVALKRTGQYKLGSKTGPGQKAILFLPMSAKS
Chain of Focal adhesion kinase 1 (Homo sapiens) (Q05397 whole entry, looked up): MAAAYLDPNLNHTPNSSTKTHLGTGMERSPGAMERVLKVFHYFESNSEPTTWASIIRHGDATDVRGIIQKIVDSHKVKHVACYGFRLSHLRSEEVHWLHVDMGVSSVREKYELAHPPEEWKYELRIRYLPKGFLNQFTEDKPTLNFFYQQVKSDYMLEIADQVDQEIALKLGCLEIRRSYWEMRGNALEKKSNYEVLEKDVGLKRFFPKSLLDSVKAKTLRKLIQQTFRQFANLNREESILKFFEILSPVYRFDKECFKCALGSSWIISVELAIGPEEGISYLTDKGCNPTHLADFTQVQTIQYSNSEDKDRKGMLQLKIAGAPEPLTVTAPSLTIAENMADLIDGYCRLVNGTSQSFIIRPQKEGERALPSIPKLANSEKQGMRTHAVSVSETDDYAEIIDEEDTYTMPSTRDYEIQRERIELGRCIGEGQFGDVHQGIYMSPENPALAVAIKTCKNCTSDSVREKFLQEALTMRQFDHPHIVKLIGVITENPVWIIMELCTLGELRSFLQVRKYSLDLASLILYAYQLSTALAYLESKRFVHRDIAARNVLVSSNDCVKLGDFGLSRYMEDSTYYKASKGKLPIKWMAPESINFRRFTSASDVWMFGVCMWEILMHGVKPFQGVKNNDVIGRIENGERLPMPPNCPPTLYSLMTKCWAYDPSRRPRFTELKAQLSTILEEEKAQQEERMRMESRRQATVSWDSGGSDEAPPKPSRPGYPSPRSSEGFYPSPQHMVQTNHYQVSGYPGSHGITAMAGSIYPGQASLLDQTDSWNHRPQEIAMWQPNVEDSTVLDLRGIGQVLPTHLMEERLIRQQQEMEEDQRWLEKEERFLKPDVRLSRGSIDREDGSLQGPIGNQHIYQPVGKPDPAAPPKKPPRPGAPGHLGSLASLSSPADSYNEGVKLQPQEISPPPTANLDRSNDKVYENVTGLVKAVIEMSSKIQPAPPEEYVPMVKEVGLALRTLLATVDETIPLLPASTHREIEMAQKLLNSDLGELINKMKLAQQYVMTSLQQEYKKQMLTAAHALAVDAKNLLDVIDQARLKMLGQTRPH
Chain of Follistatin (Homo sapiens) (P19883 whole entry, looked up): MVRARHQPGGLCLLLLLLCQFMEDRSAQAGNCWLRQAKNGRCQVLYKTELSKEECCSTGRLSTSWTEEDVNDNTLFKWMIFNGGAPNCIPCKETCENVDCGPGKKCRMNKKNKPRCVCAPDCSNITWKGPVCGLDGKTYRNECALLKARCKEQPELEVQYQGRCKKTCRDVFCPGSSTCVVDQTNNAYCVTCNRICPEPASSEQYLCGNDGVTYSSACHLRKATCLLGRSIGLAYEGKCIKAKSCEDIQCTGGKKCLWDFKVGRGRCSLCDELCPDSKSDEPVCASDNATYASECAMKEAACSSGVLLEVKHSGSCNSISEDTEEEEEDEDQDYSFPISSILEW
Chain of Luciferin 4-monooxygenase (Photinus pyralis) (P08659 whole entry, looked up): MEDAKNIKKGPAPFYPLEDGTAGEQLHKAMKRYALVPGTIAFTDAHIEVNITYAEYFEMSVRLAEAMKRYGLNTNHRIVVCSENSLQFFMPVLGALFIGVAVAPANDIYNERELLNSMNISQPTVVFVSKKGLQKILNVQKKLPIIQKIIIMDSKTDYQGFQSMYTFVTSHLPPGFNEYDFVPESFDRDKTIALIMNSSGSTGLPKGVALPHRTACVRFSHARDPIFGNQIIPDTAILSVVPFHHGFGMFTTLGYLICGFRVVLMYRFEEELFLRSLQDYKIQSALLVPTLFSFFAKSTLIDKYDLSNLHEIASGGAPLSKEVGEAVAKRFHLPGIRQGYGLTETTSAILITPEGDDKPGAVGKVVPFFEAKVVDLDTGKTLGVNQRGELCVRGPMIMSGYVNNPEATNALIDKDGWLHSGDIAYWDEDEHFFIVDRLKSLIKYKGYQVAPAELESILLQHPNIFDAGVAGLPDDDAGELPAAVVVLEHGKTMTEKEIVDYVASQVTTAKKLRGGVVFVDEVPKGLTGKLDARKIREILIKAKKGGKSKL
Chain of Streptavidin (Streptomyces avidinii) (P22629 whole entry, looked up): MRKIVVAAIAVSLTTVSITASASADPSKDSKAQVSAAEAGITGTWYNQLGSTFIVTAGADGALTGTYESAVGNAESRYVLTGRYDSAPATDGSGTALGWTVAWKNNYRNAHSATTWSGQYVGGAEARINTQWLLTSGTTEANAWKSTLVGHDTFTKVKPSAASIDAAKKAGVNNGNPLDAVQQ

In the case of `COC(=O)[C@@]1(Cc2ccc(OC)cc2)[C@H]2c3cc(C(=O)N4CCCC4)n(Cc4nc5ccccc5[nH]4)c3C[C@H]2CN1C(=O)c1ccccc1`, the composite z-score in [1] is 2.01; in experiment [2], 1.24; in [3], 1.64; in experiment [4], 1.05; in experiment [5], 0.979; in experiment [6], -0.202. Besides, the composite z-score was -0.47 in experiment [8]; 1.14 in experiment [9]; 0.704 in experiment [11]; 1.78 in experiment [16]; 0.802 in experiment [17]; 0.0984 in experiment [18]. For the same compound, the figures for the composite z-score in experiment [19] and in [20] were 1.7 and -0.245, respectively. Besides, the z-score in experiment [7] is 1.92; in experiment [10] it was 1.53 (inactive); in experiment [12], -2 (inactive); in experiment [13], 0.848 (inactive); in [14], -0.182 (inactive); in experiment [15], 0.147 (inactive).

On to `C=C(CCCC)/C(=C/C[C@@H](OC(C)=O)c1cccc(OCCO)c1)c1cnc2ccccc2c1`, for which the composite z-score was 1.35 in [1]; 0.157 in experiment [2]; -0.0542 in [3]; 0.0837 in [4]; 1.4 in experiment [5]; 1.18 in [6]. The composite z-score was 1.37 in [8]; 0.978 in experiment [9]; 0.16 in [11]; 0.0063 in experiment [16]; -0.154 in experiment [17]; 1.17 in experiment [18]. Besides, the composite z-score was 0.762 in experiment [19] and 2.05 in [20]. Besides, the z-score in experiment [7] was 0.908; in experiment [10] it was -0.245 (inactive); in experiment [12], -0.82 (inactive); in experiment [13], -1.07 (inactive); in [14] it was 1.7 (inactive); in [15], -0.307 (inactive).

Take `O=C1C2C=CC(C(O)c3cc(C(F)(F)F)cc(C(F)(F)F)c3)N(Nc3ccccc3)C2C(=O)N1c1ccccc1` (stereo not given): the composite z-score is 0.692 in [1]; 1.27 in experiment [2]; 0.838 in experiment [3]; 0.462 in [4]; 0.0145 in [5]; -0.601 in experiment [6]. Moreover, the composite z-score in experiment [8] is 0.192; in experiment [9] it was 0.173; in experiment [11] it was 0.0943; in [16], -0.374; in experiment [17], -0.0136; in experiment [18], 0.702. Also, the composite z-score was 1.18 in experiment [19] and -0.857 in experiment [20]. In addition, the z-score is -0.424 in experiment [7]; -1.47 (inactive) in experiment [10]; -1.01 (inactive) in experiment [12]; -1.35 (inactive) in [13]; -0.326 (inactive) in experiment [14]; 0.501 (inactive) in experiment [15].

Turning to `[N-]=[N+]=Nc1ccccc1C[C@@]1(C(=O)N2CCCCC2)N=C(c2ccc(OCCCO)cc2)O[C@@H]1c1ccccc1`, the composite z-score turned out to be 1.63 in [1]; 1.2 in [2]; 0.98 in [3]; 0.95 in [4]; 0.72 in [5]; 0.11 in experiment [6]. Moreover, the composite z-score was -0.322 in [8]; 1.31 in [9]; 0.46 in experiment [11]; 1.23 in experiment [16]; 0.298 in experiment [17]; 0.417 in experiment [18]. In addition, the values for the composite z-score in experiment [19] and in experiment [20] were 0.36 and 0.131, respectively. Also, the z-score in experiment [7] was 1.13; in [10], -2.98 (inactive); in [12], -5.13 (inactive); in experiment [13] it was -0.682 (inactive); in [14] it was 2.11 (inactive); in experiment [15] it was -0.0605 (inactive).

On to `NCCCCCNC(=O)[C@H]1C[C@H]2C(=O)N[C@@H](Cc3ccccc3)C(=O)N2[C@H]1c1cccc(OCCO)c1`, for which the composite z-score was found to be 0.614 in [1]; 0.624 in [2]; 0.163 in experiment [3]; 0.962 in experiment [4]; 1.07 in experiment [5]; 0.159 in experiment [6]. Moreover, the composite z-score in [8] is 0.0778; in experiment [9], 0.782; in experiment [11] it was -0.0768; in experiment [16] it was 0.951; in experiment [17], 0.205; in experiment [18] it was 0.5. In addition, the composite z-score in experiment [19] turned out to be 0.71; in experiment [20], 0.102. The z-score in experiment [7] was 1.07; in experiment [10], -1.4 (inactive); in [12] it was -0.535 (inactive); in [13], -0.2 (inactive); in [14] it was 1.49 (inactive); in experiment [15] it was -0.389 (inactive).
